# From PubChem BioAssay AID1053143 (Broad Institute, 2014)
# In all, about 3,400 compounds went through this assay and about 120 (3.5%) were called active. The rule behind the calls is not given here. The list is a sample of the results. Results with a measured potency or affinity are listed apart.
# Test: HepG2 cell cytotoxicity, dose response, cytotoxicity control, ATP luminescence, cherry-pick, activator set 2 (AID 1053143)
# Settings: HepG2 viability, CellTiter-Glo ATP luminescence, 72 h; series mostly up to 26 µM; activity change, negative = cytotoxicity: at the top concentration
row,SMILES,"activity change, negative = cytotoxicity"
1,CN1CCN(c2ccc(-c3ccnn3C(=O)Nc3ccccc3)cc2)CC1,-18.8% (inactive)
2,CS(=O)(=O)N1CCN(c2ccc(NC(=O)c3ccc(Br)o3)cc2)CC1,-4.07% (inactive)
3,Cc1ccccc1Nc1nn2c(=O)c3ccccc3nc2s1,-18.2% (inactive)
4,COc1c(C(=O)NNC(=O)c2ccccc2)csc1Br,3.9% (inactive)
5,Oc1c(/C=N/c2ccccn2)sc2ccccc12,-10.5% (inactive)
6,CC(/C=N/Nc1nc2ccccc2[nH]1)=C\c1ccccc1,-7.42% (inactive)
7,Cc1ccc(/C=C/C(=O)c2nc3ccccc3[nH]2)cc1,-0.116% (inactive)
8,CC(C)C(OC(=O)C1=Cc2ccccc2OC1)C(=O)NCC1CCCO1 (centres undefined),-10.3% (inactive)
9,Nc1ccc(-c2nc3ccccc3s2)cn1,-7.55% (inactive)
10,Cc1ccc2nc(-c3ccc(NS(=O)(=O)c4ccc(F)cc4)cc3)sc2c1,-13.2% (inactive)
11,COc1ccc(OCc2cc(C(=O)N3CCOCC3)no2)c(Cl)c1,-6.33% (inactive)
12,O=c1cccc2n1Cc1cc3ccccc3nc1-2,-2.27% [at 12 µM] (inactive)
13,COc1ccc(C(=O)COC(=O)c2sccc2C)cc1OC,-0.285% (inactive)
14,O=C(Nc1ccc(NC(=O)C2CC2)cn1)c1ccccc1Cl,-12.3% (inactive)
15,O=C(Nc1ccc(C(=O)c2ccccc2)cc1)c1ccccc1,-10% (inactive)
16,Nc1ccccc1N=Nc1ccccc1N,-6.69% (inactive)
17,CC(C)(C)OC(=O)N/N=C\C=C\c1ccc2c(c1)OCO2,2.12% (inactive)
18,CCc1ccc(NC(=O)C(=O)c2ccccc2NC(C)=O)cc1,-1.17% (inactive)
19,O=C(Nc1ccc2c(c1)OCO2)N1CCCc2ccccc21,1.95% (inactive)
20,COc1ccc(NC(=O)N2CCCc3ccccc32)cc1,-6.43% (inactive)
21,O=C(Nc1ccc(NC(=O)C2CCCCC2)nc1)c1cccs1,31.7% (inactive)
22,COc1ccc(NC(=O)/C(=C\c2ccc3c(c2)OCO3)NC(C)=O)cc1,-15.9% (inactive)
23,COc1ccc2c(c1)CCC1C2=NN(/C(C)=C\C(C)=O)C1c1ccc(F)cc1 (centres undefined),-1.99% (inactive)
24,CCN(CC)c1cc(C)c(C#N)c2nc3ccccc3n12,-21.3% (inactive)
25,c1ccc(-c2ccc3ccccc3n2)cc1,-17.4% (inactive)
26,O=C(c1cccs1)N1CCN=C1SCc1ccc(F)cc1,11.9% [at 12 µM] (inactive)
27,COc1ccc(-c2cn(Cc3ccc(C(=O)c4ccccc4)cc3)nn2)cc1,-18% (inactive)

row,SMILES,"activity change, negative = cytotoxicity"
1,O=C(N/N=C/c1ccc(Br)cc1)c1ccc(Br)o1,12.5% (inactive)
2,CCc1ccc2cc3c(cc2n1)C(=O)c1ccccc1-3,-15.3% (inactive)
3,COc1ccc(NC(=O)Nc2ccc(F)c(Cl)c2)cc1,-6.84% (inactive)
4,O=C(Nc1ccc(F)c(Cl)c1)c1ccccc1,-28.6% (inactive)
5,COc1ccccc1NC(=O)CCC(=O)Nc1nnc(C2CCCCC2)s1,-8.45% (inactive)
6,COc1cccc(C=Cc2nccc3ccccc23)c1OC,-24% (inactive)
7,O=C1c2ccccc2C(=O)C1c1ccnc2ccccc12,11.3% (inactive)
8,C=CCSc1nc2c(cnn2-c2ccccc2)c(=O)n1N,-8.22% (inactive)
9,Cc1ccc(OCC(=O)Nc2ccccc2[N+](=O)[O-])c(Br)c1,13.1% (inactive)
10,O=c1c2ccccc2oc2cc(NCCCN3CCOCC3)ccc12,-6.64% (inactive)
11,O=c1c2ccccc2oc2cc(-c3ccc4cc[nH]c4c3)ccc12,-6.73% (inactive)
12,Cc1ccc(-c2nc(Nc3ccccc3)n[nH]2)cc1,-0.325% (inactive)
13,Cc1ccccc1Nc1nc(N)nc(-c2oc3ccccc3c2C)n1,-2.45% (inactive)
14,Nc1ccccc1-c1nc2ccccc2s1,-14.9% (inactive)
15,Nc1nc(CSc2ccccn2)nc(Nc2ccccc2)n1,-20% (inactive)
16,Nc1ccccc1-c1nc2ccccc2[nH]1,-14.4% (inactive)
17,Cc1ccc(C)c(Nc2nc(N)c3ccccc3n2)c1,-25.3% (inactive)
18,COc1ccc(-c2c3c(nc4sc(C(=O)Nc5ccccc5)c(N)c24)CCC3)cc1,3.45% (inactive)
19,CN(CC(=O)Nc1cccc(F)c1)C(=O)CCNC(=O)c1ccco1,13.2% (inactive)
20,CCOC(=O)c1ccc(S(=O)(=O)NCCNCc2ccccc2)cc1,27.4% [at 12 µM] (inactive)
21,CCOC(=O)C1CCN(C(=O)c2cc3cc(C)ccc3[nH]2)CC1,7.79% (inactive)
22,COC(=O)c1ccc2[nH]c(C3(O)CCCCC3)c(C)c2c1,-11.6% (inactive)
23,CC(C)c1ccc(N=C2N=C(N)c3ccccc32)cc1,-8.99% (inactive)
24,Cc1ccc(-c2noc(CSc3ccccc3)n2)cc1,-12.3% (inactive)
25,CCOc1ccc(NC(=O)c2ccc3c(c2)N(C)CCS3)cc1,0.299% (inactive)
26,COc1ccc(NC(=O)c2ccc3c(c2)N(C)CCS3)cc1,0.622% (inactive)
27,Cc1ccc(NC(=O)Nc2cnc3ccccc3c2)cc1,-13.6% (inactive)

row,SMILES,"activity change, negative = cytotoxicity"
1,c1ccc(-c2nc(-c3ccc(-c4ccon4)s3)no2)cc1,11.5% (inactive)
2,CCCC(=O)N=C1SC2CS(=O)(=O)CC2N1c1ccc(-c2nc3ccc(C)cc3s2)cc1 (centres undefined),-6.16% [at 6 µM] (inactive)
3,O=c1c2c3c(sc2nc2n1CCCCC2)CCCC3,7.6% [at 12 µM] (inactive)
4,Cc1ccc2cc(NC(=O)c3cccc(F)c3)ccc2n1,-11.1% (inactive)
5,O=C(Nc1ccc(NC(=O)c2ccco2)nc1)c1cccc(F)c1,3.89% (inactive)
6,O=C(Cc1ccccc1)Nc1ccc(NC(=O)c2ccco2)nc1,4.68% (inactive)
7,O=C(CCc1ccccc1)Nc1ccc(NC(=O)c2ccco2)nc1,6.73% (inactive)
8,CC(=O)Nc1ccc2c(c1)C(=Nc1cccc(C)c1)c1ccccc1-2,-8.52% (inactive)
9,C/C(=N\OC(=O)Nc1ccc(Cl)cc1)c1ncc(C(F)(F)F)cc1N1CCOCC1,-2.73% (inactive)
10,O=C(CSc1nnc(-c2cccnc2)o1)Nc1ccccc1F,-15.1% (inactive)
11,O=C(CSc1nnc(-c2ccccn2)o1)Nc1ccccc1F,-19.4% (inactive)
12,CCOc1nc(N2CCOCC2)nc(C)c1[N+](=O)[O-],-9.28% (inactive)
13,Cc1ccc(NC(=O)c2ccc(F)cc2F)cc1,-4.22% (inactive)
14,c1ccc(-c2ccc(-c3ccccn3)s2)nc1,-9.96% (inactive)
15,c1ccc(-c2nnc(-c3ccccn3)nn2)nc1,-17.4% (inactive)
16,COC(=O)c1ccc(-c2nc3ccc(C)cc3o2)cc1,-4.62% (inactive)
17,COc1cccc(-c2nnc(-c3ccc4ccccc4c3)o2)c1,-4.7% (inactive)
18,Cc1ccc2oc(-c3cccc(NC(=O)c4ccccn4)c3)nc2c1,-21.7% [at 12 µM] (inactive)
19,COc1ccc(-c2nnc(-c3ccc(C)cc3)o2)cc1,-7.01% (inactive)
20,COC(=O)CSc1nc2ccccc2c(=O)n1C,12.1% (inactive)
21,COc1cc(CO)ccc1OCc1ccc(Cl)nc1,-13.2% [at 12 µM] (inactive)
22,Clc1ccccc1OCc1nc(-c2ccccn2)no1,-14.1% (inactive)
23,Cn1c(SCC(=O)c2ccccc2)nnc1-c1ccco1,0.181% (inactive)
24,Cc1cc(C(=O)COC(=O)c2cccc(S(=O)(=O)N(C)C)c2)c(C)n1CC1CCCO1 (centres undefined),-5.36% (inactive)
25,CC(C)Oc1ccc(C(=O)OCC(=O)c2ccc[nH]2)cc1,-11.4% (inactive)
